Experimental findings from PubChem BioAssay AID651661 (Broad Institute, 2012) are described below.

The structures appear in SMILES notation. Several values for one entry are separate records, joined by “and”; a condition that tells them apart may be missing. Equal values may be shown once. The whole screen tested about 350,000 compounds, of which about 2,300 (0.66%) were called active.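 Rule for the calls: active = mean inhibition of at least 50% after viability correction, with every replicate also passing that limit; inconclusive = mean reaches 50% but only one of two replicates passes; inactive = the rest.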 For the sample, actives were picked, then their nearest neighbours and some compounds at random. More than one record can exist for a structure, and the calls need not agree.

The assay can be described thus: blockers of EWS/Fli transcriptional output – A673 cells, NR0B1 luciferase, luminescence, MLPCN library, primary screen (AID 651661).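 Note: firefly luciferase signal divided by Alamar Blue viability fluorescence both relative to DMSO.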 To be noted: A673 NR0B1-luciferase reporter, viability-normalised; at 12.6 µM; stronger effect = higher value. (In general: In a reporter assay the amount or activity of a reporter protein is the signal.)
Take `COc1ccc(Nc2ncnc3ccc(Br)cc23)c(OC)c1`: the inhibition – broadly, the drop in the measured response relative to a control, in per cent – is 72.3% (active).
Take `Cc1cccc(S(=O)(=O)N2C[C@@H]3[C@H](c4ccccc42)[C@@H](CO)N3C(=O)c2ccccc2)c1`: the inhibition is 1.99% (inactive).
Take `COc1cc(/C=C(/NC(=O)c2ccc(Cl)cc2Cl)C(=O)O)cc(OC)c1OC`: the inhibition is 11.1% (inactive).
`Cc1ccc(-n2c(-c3ccc(Cl)cc3)n[nH]c2=S)cc1`: the inhibition is 3.61% (inactive).
Under `Cc1ccc(-c2cn3cc(C)ccc3n2)cc1` stands 66.7% (active); under `Cc1cc(-c2ccc(C)c(S(=O)(=O)Nc3ccc(S(N)(=O)=O)cc3)c2)on1`, 5.81% (inactive).
Under `C[C@H]1CN([C@@H](C)CO)C(=O)c2c(c3ccccc3n2C)-c2ccccc2CO[C@H]1CN(C)C(=O)Nc1ccc(F)cc1` stands -3.34% (inactive).
Under `CCCC#Cc1ccc([C@H]2[C@H](CO)N3C(=O)CN(C(=O)c4ccc(F)cc4)C[C@@H]23)cc1` stands -7.03% (inactive); under `C/C=C/c1ccc(C2[C@H]3CNC[C@@H]2N3Cc2cccc(F)c2)cc1` (stereo partly drawn), 4.29% (inactive); under `C[C@@H]1CN([C@H](C)CO)C(=O)c2cc(NC(=O)Nc3ccc(F)cc3)ccc2O[C@@H](C)CCCCO[C@@H]1CN(C)CC1CCCCC1`, 58.8% (active).
With `COc1ccc(NC(=O)CCCC(=O)c2ccccc2)cc1`, the inhibition is 10.3% (inactive).
Under `CC(OC(=O)c1ccc(Cl)cc1O)C(=O)NCCC1=CCCCC1` (stereo not drawn) stands 1.44% (inactive).
For `COc1ccc2c3c(n(C)c2c1)[C@H](CO)N(Cc1ccccc1Cl)CC31CN(C(=O)CN(C)C)C1`, the inhibition is 6.01% (inactive).
Under `C[C@H]1CN([C@@H](C)CO)C(=O)c2cc(C3=CCCC3)cnc2O[C@@H]1CN(C)Cc1cccnc1` stands -9.75% (inactive).
Under `CN(C)CC(=O)N1[C@@H](C#N)[C@@H](c2ccccc2-c2ccccc2F)[C@@H]1CO` stands -0.399% (inactive); under `C[C@@H](O)C#Cc1ccc([C@H]2[C@H]3CN(C(=O)c4ccc5c(c4)OCO5)CCCCN3[C@H]2CO)cc1`, -9.79% (inactive).
Under `Cc1cc(C)nc(S/C=C/C(=O)c2ccccc2)n1` stands 50.2% (active); under `O=C(C[C@H]1C[C@H]2c3cc(NC(=O)NC4CCCC4)ccc3O[C@H]2[C@H](CO)O1)NCCc1ccccc1`, -0.115% (inactive); under `C[C@@H]1CN([C@H](C)CO)C(=O)Cc2cc(NC(=O)C3CCCCC3)ccc2O[C@H]1CN(C)S(=O)(=O)c1ccc(Cl)cc1`, 4.11% (inactive).
Consider `COc1ccc(NC(=O)C2Cc3c(-c4ccc(Cl)cc4)ccnc3O2)cc1` (stereo not drawn), for which the inhibition is -1.76% (inactive).
Consider `Cc1cc(C)cc(NS(=O)(=O)Cc2ccccc2)c1`, for which the inhibition was -2.06% (inactive).
Under `Cc1ccc(CS(=O)(=O)c2ncc(Cl)c(C(=O)Nc3nnc(C)s3)n2)cc1` stands 67.7% (active); under `COC(c1ccccc1)(c1ccccc1)C(Oc1nc(C)cc(C)n1)C(=O)O` (stereo not drawn), 3.9% (inactive).
Regarding `COc1ccc(NC(=O)C2(C)Cc3c(-c4cccc(NC(C)=O)c4)ccnc3O2)cc1OC` (stereo not drawn), the inhibition was 12.4% (inactive).
Under `CC(C)NC(=O)N1C[C@@H]2[C@H](c3ccccc31)[C@@H](CO)N2Cc1ccc(Cl)cc1` stands 14.5% (inactive).
Under `Cc1ccc2nc(-c3ccc(Br)cc3)cn2c1` stands 71.9% (active); under `Cc1cccc(NC(=O)C(C)SCc2ccccc2)c1` (stereo not drawn), -20.7% (inactive); under `COc1ccc(CN(C)C[C@H]2OCCCC[C@H](C)Oc3ccc(NS(C)(=O)=O)cc3C(=O)N([C@H](C)CO)C[C@@H]2C)cc1`, 1.53% (inactive).
Under `CN(C)C(=O)[C@@H]1[C@@H](CO)[C@@H]2Cn3c(ccc(-c4ccncc4)c3=O)[C@H]1N2C(=O)NC1CCCC1` stands -5.42% (inactive); under `Cc1ccc(-c2nc3ccc(Br)cn3c2Cc2ccccc2C(F)(F)F)cc1`, -71.5% (inactive); under `Cc1ccc(C)c(Cn2nnc3c(=O)[nH]c(C(=O)Nc4ccc(F)cc4)nc32)c1`, -4.91% (inactive).
Take `CC(C)C(C)NC(=O)COc1nc2ccccc2nc1N(C)C1CCCCC1` (stereo not drawn): the inhibition is 6.59% (inactive).
Under `C[C@@H]1CN([C@H](C)CO)C(=O)Cc2cc(NC(=O)Nc3ccccc3)ccc2O[C@@H]1CN(C)Cc1ccc(C(F)(F)F)cc1` stands -0.517% (inactive); under `COC(=O)c1ccc(NCc2cc(O)ccc2O)cc1`, 61.8% (active); under `COc1ccc2c3c(n(C)c2c1)[C@@H](CO)N(CC1CC1)CC31CN(C(=O)Nc2c(C)noc2C)C1`, -1.03% (inactive).
Under `CO[C@@H]1CN(C)C(=O)c2cc(NC(=O)C3CC3)ccc2OC[C@H](C)N(CC2CC2)C[C@H]1C` stands -3.56% (inactive).
Under `C[C@H](CO)N1C[C@H](C)[C@@H](CN(C)CC2CC2)Oc2ccc(NS(=O)(=O)c3cn(C)cn3)cc2CC1=O` stands -13.9% (inactive); under `COCC(=O)Nc1ccc2c(c1)C(=O)N(C)C[C@@H](OC)[C@@H](C)CN(CC1CCCCC1)[C@@H](C)CO2`, -0.183% (inactive); under `COc1cccc(/C=C2\SC(=S)N(CCCC(=O)N3CCOCC3)C2=O)c1`, -15.9% (inactive).
For `O=C(Nc1ccccc1F)N[C@H]1CC[C@@H](CCNS(=O)(=O)c2ccc(F)cc2)O[C@@H]1CO`, the inhibition was 4.92% (inactive).
Under `CC(C)(C)[S@](=O)N1Cc2cc(C(=O)N3CCCCC3)nc(-c3cccc(Br)c3)c2[C@@H]1CCO` stands 0.582% (inactive); under `C[C@H]1CN([C@@H](C)CO)C(=O)Cc2cc(NC(=O)C3CC3)ccc2O[C@H]1CN(C)S(=O)(=O)c1ccc(Cl)cc1`, 52.2% (active); under `COc1cccc(C#Cc2ccc([C@H]3[C@@H](CO)N(C(=O)c4ccccn4)[C@H]3C#N)cc2)c1`, 30.6% (inactive).
Under `O=C(Nc1ccc(F)cc1)N1CCCCN2[C@H](CO)[C@H](c3ccc(C#Cc4ccccc4)cc3)[C@H]2C1` stands 84.6% (active); under `CCOc1ccc(C(=O)Nc2ccc(CN3CCOCC3)cc2)cc1Cl`, -7.97% (inactive).
Under `C[C@H](CO)N1C[C@H](C)[C@@H](CN(C)C(=O)C2CCCCC2)OCCCC[C@H](C)Oc2ccc(N(C)C)cc2C1=O` stands -2.95% (inactive); under `O=C(CC1CC1)N1[C@@H]2CN(S(=O)(=O)c3ccc(F)cc3)c3ccccc3[C@@H]2[C@@H]1CO`, 2.01% (inactive).
On to `O=C(N[C@H]1CC[C@H](CCNS(=O)(=O)c2ccc(F)cc2)O[C@H]1CO)c1cccnc1`, for which the inhibition is -0.681% (inactive).
On to `C[C@@H]1CN([C@H](C)CO)C(=O)c2cc(NC(=O)Nc3ccccc3)ccc2O[C@@H](C)CCCCO[C@H]1CN(C)Cc1ccc(C(F)(F)F)cc1`, for which the inhibition was 71.6% (active).
Under `C[C@H]1CN([C@@H](C)CO)C(=O)c2cc(/C=C/c3ccccc3)cnc2O[C@@H]1CN(C)C(=O)NC1CCCCC1` stands -13.4% (inactive); under `COc1ccc(S(=O)(=O)N(C)C[C@@H]2Oc3ccc(NC(=O)C4CC4)cc3CC(=O)N([C@@H](C)CO)C[C@H]2C)cc1`, -1.28% (inactive); under `CO[C@H]1CN(C)C(=O)c2cc(NC(=O)C3CCCCC3)ccc2OC[C@H](C)N(C(=O)c2ccccc2)C[C@H]1C`, 9.65% (inactive).
Under `COc1ccc(OC)c(Cc2cnc3nc(N)nc(N)c3c2C)c1` stands 62.9% (active); under `O=C(C[C@@H]1C[C@H]2c3cc(NC(=O)C4CCOCC4)ccc3O[C@H]2[C@@H](CO)O1)NCCN1CCCCC1`, -1.07% (inactive).
Under `C[C@@H]1CCCCO[C@@H](CN(C)Cc2ccc(C(F)(F)F)cc2)[C@@H](C)CN([C@H](C)CO)C(=O)c2cc(NC(=O)Nc3ccccc3)ccc2O1` stands -6.47% (inactive); under `O=C(NC[C@H]1CC[C@H]2[C@H](CN2Cc2cccc(Cl)c2)O1)C1CC1`, 5.25% (inactive); under `CN(C)CCCNC(=O)C[C@H]1CC[C@H]2[C@@H](COC[C@H](O)CN2CC2CCCCC2)O1`, -0.386% (inactive).
`COc1ccc2c3c(n(C)c2c1)[C@H](CO)NCC31CCN(C(=O)Nc2ccccc2F)CC1`: the inhibition was 9.22% (inactive).
As for `COc1cccc(NC(=O)C[C@@H]2CC[C@H]3[C@@H](COc4ccc(NC(=O)C5CCC5)cc4C(=O)N3C)O2)c1`, the inhibition is -3.34% (inactive).
Under `N#Cc1cccc(-c2ccc(C3[C@H]4CNC[C@@H]3N4S(=O)(=O)c3ccc(-c4ccccc4)cc3)cc2)c1` (stereo partly drawn) stands 3.68% (inactive) and -7.87% (inactive).
Under `COc1ccccc1S(=O)(=O)N1C[C@@H]2N[C@H](C1)C2c1ccc(-c2cccc(C)c2)cc1` (stereo partly drawn) stands 61.1% (active) and 2.71% (inactive); under `COc1ccc2c3c([nH]c2c1)[C@H](CO)N(S(=O)(=O)c1cn(C)cn1)CC31CCN(CC2CC2)CC1`, -3.8% (inactive).
On to `Cc1ccc2nc(-c3ccncc3)cc(C(=O)Nc3ccc4c(c3)OCCO4)c2c1`, for which the inhibition is 57.8% (active).
For `Cc1ccc(CCC(=O)Nc2ncc(Cc3cc(Cl)ccc3Cl)s2)o1`, the inhibition was 54% (active).
With `COc1ccc(S(=O)(=O)N(C)C[C@H]2Oc3c(NS(=O)(=O)c4cccs4)cccc3C(=O)N([C@H](C)CO)C[C@@H]2C)cc1`, the inhibition was 0.582% (inactive).
Under `CC(C)NC(=O)Nc1ccc2c(c1)C(=O)N([C@@H](C)CO)C[C@H](C)[C@H](CN(C)C(=O)c1ccccc1)OCCCC[C@@H](C)O2` stands 5.19% (inactive); under `CO[C@H]1CN(C)C(=O)c2cc(NC(=O)C3CC3)ccc2OC[C@@H](C)N(CCc2ccccc2)C[C@H]1C`, -1.43% (inactive); under `C#CCNc1ccc(C(=O)OCC)cc1`, -46.2% (inactive).
Under `CC(C)c1cc(C(=O)NC2CCCCCC2)c2ccccc2n1` stands -3.93% (inactive); under `COc1cccc2c1C(=O)c1c(O)c3c(c(O)c1C2=O)CC(O)(C(C)=NNC(=O)c1ccc(Cl)c(Cl)c1)CC3OC1CC(N)C(O)C(C)O1` (stereo not drawn), 63.6% (active); under `COc1ccc(-c2nc3ccc(Br)cn3c2Cc2ccc(C)cc2)cc1OC`, -33.3% (inactive).
Under `Cc1ccc(S(=O)(=O)N(C)C[C@@H]2Oc3c(NC(=O)c4ccncc4)cccc3C(=O)N([C@@H](C)CO)C[C@@H]2C)cc1` stands -2.33% (inactive); under `COc1cccc(S(=O)(=O)N2C[C@@H]3N[C@H](C2)C3c2ccc(-c3cccc(C(=O)N(C)C)c3)cc2)c1` (stereo partly drawn), 10.3% (inactive) and 3.54% (inactive).
